# Hits are enriched below; roughly 3.2% of the tested compounds scored in any of these assays.
# Tau fibril ThT – inhibitors of human tau fibril formation, thioflavin T binding; Potency, µM (series often up to 57.4 µM), without a hit: top-dose activity, negative = inhibition, hits mostly inhibitors; hit rate 2.1% among 270,000; P10636; recombinant tau K18 P301L, heparin-induced fibrillization, ThT fluorescence; AID 1460; note: potency is the fitted concentration of half-maximal effect; % is set by controls: 0 for no effect and ±100 for the full control effect; nearly all actives have a fitted effect of over 55% in size
# Target sequence (P10636 561-689 P618L limits assumed): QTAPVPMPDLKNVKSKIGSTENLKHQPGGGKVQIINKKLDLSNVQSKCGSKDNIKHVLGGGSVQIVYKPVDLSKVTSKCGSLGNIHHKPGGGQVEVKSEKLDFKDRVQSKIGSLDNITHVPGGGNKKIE
#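 Aggregation was driven by heparin (20 uM final) acting on recombinant tau […] bearing P301L in 100 mM sodium acetate pH 7; fibrils were detected with Thioflavin T.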
# JMJD2E inh – blocks human JMJD2E demethylase activity; B2RXH2; JMJD2E catalytic domain, FDH-coupled NADH fluorescence (FDH is formaldehyde dehydrogenase); Potency, µM (titrated, usually from 57.1 µM), inactives show top-dose activity change, negative = inhibition, actives largely listed as inhibitors; hit rate 1.6% among 230,000; active = well fitted inhibition curve with a large enough effect, not every such curve was filed as active; inconclusive = small, poorly fitted or top-dose-only effect, or another doubt; inactive = no such curve, though single readings can be large or run the other way;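 note: potency is the fitted concentration of half-maximal effect; 0% = wells with enzyme and -100% = buffer wells without enzyme; nearly all actives have a fitted effect of over 50% in size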
# Tau fluor counter – counter-screen for tau fibril formation inhibitors. tau K18 P301L Alexa594 fluorescence, heparin fibrillization. Potency, µM (titrated, usually from 57.7 µM), for the others: at the top dose activity change, negative = decrease. hit rate 0.93% among 280,000; note: potency is the fitted concentration of half-maximal effect; % is set by controls: 0 for no effect and ±100 for the full control effect; nearly all actives have a fitted effect of over 55% in size
#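 Human tau K18 P301L (15 uM unlabeled, 0.24 uM Alexa 594-labeled) in 100 mM sodium acetate pH 7 with 20 uM heparin, 6 hr at 37 C. ThT 30 uM added, 1 hr ambient; Alexa 594 FP and total fluorescence read at 555/632 nm.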
# Lamin A splicing – LMNA splicing modulation; HeLa LMNA splicing GFP/RFP minigene ratio, 48 h; hit rate 0.01% among 200,000; Potency, µM (top dose mostly 46.1 µM), for inactives: top-dose ratio change, negative = inhibition, hits mostly inhibitors; active = well fitted inhibition curve with a large enough effect in the signal ratio, with a control signal flat, not every such curve was filed as active; inconclusive = small, poorly fitted or top-dose-only effect, or effect the other way, or a change in a side signal; the % refers to the signal ratio; note: potency is the fitted concentration of half-maximal effect; % is set by controls: 0 for no effect and ±100 for the full control effect
#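 S3 HeLa cells stably expressing lamin A-EGFP splicing minigene plus DsRed2, 600 cells/well, 48 h compound exposure at 37C. Laser-scanning cytometry; analysed as GFP (500-530 nm)/RFP (575-640 nm) total intensity ratio; 0.5% DMSO vehicle.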
# CBFb RUNX1 block – blocks binding between human CBF-beta and RUNX1; Q01196+Q13951; AlphaScreen CBFb-His/RUNX1-biotin binding, biochemical; Potency, µM (highest dose often 59.8 µM), for inactives: at the highest dose activity, negative = inhibition, most hits filed as inhibitors; 230,000 tested, under 10 active; AID 1477; note: % of control where 0% means no effect
# Target sequence (Q01196 whole entry, looked up): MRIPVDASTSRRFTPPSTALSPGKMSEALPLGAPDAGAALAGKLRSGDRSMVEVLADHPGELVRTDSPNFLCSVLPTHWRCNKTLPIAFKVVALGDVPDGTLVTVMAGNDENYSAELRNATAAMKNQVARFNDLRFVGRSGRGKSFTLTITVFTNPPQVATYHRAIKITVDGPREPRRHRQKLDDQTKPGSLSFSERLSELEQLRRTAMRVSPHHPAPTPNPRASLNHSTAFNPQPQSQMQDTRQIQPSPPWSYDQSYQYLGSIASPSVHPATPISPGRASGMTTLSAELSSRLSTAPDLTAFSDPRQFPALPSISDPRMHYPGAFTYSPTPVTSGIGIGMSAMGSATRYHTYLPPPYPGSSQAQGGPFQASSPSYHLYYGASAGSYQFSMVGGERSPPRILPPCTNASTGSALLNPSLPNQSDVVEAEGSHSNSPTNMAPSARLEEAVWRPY
# Target sequence (Q13951 whole entry, looked up): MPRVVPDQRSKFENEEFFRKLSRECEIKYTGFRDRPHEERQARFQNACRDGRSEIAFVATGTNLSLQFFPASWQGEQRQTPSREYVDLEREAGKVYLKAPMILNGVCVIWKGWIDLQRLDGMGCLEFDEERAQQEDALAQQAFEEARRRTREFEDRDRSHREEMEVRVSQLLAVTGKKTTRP
#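 Inhibition was taken as any reduction in AlphaScreen signal from the CBF-beta–RUNX1 pair (His and biotin tags, 30 nM each), measured after compound (15 min) and bead (90 min) incubations at room temperature.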
# Tau fibril FP – inhibitors of human tau fibril formation; hit rate 0.39% among 280,000; K18 P301L tau heparin fibrillization, Alexa594 FP, 6 h; Potency, µM (doses to about 57.7 µM), for the others: at the top dose activity, negative = inhibition, usual class: inhibitors; P10636; note: potency is the fitted concentration of half-maximal effect; % is set by controls: 0 for no effect and ±100 for the full control effect; nearly all actives have a fitted effect of over 55% in size
#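 Steps: dispense K18 P301L tau (15 uM plus 0.24 uM Alexa 594 tracer, final) in pH 7 sodium acetate; add compound; add heparin (20 uM final); incubate 6 hr, 37 C; add ThT (30 uM final); after 1 hr ambient, read FP.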
# The depositor's hits bear a star; ? = inconclusive; · = no result given; [ ] = another dose, or the depositor's remark. Unless noted, calls come from the whole dose curve; as a rule, active = well fitted curve in the direction sought with a large enough effect; inconclusive = small, poorly fitted or top-dose-only effect, or another doubt; inactive = no such curve, though single readings can be large; an effect the other way counts as inactive or inconclusive.
SMILES,Tau fibril ThT,JMJD2E inh,Tau fluor counter,Lamin A splicing,CBFb RUNX1 block,Tau fibril FP
CSc1nnc(-c2ccccc2)c(-c2ccccc2)n1,-1.8%,0.7%,-7.7%,·,-1.0%,-10.7%
COc1ccc(Nc2sc(C(=O)c3ccc(Cl)cc3)c(N)c2C(=O)Nc2ccccc2OC)cc1,22.4µM*,-3.0%,?,?,?,-1.8%
O=C(CSc1nnc(-c2ccccc2)o1)c1cccc([N+](=O)[O-])c1,?,·,-12.5%,·,·,-9.4%
CCCNC(=O)C1CCC(Cn2c(=O)c3sccc3n(CC(=O)N3CCCC3)c2=O)CC1 (centres undefined),4.1%,·,-3.1%,9.3%[46 µM],·,-7.8%
CC(=O)Nc1ccc(OS(=O)(=O)c2ccc(C(C)(C)C)cc2)cc1,-8.4%,18.0%,?,9.9%[46 µM],14.7%,?
Cc1ccccc1Nc1c(-c2ccc(O)cc2)nc2c(C)cccn12,?,·,25.1µM*[quencher],·,·,7.9%
COC(=O)c1ccccc1NC(=O)Cn1c(=O)n(Cc2ccccc2)c(=O)c2c(C)c(C)sc21,-1.0%,1.5%,-15.7%,-6.9%,-9.3%,-4.3%
CCN1/C(=C/c2cc[n+](C)cc2)C=Cc2cc(C)ccc21,8.91µM*,?,10.9%,?,-9.7%,-4.8%
COC(=O)/C(=C1/Oc2cc(C)oc(=O)c2S1)C(F)(F)F,8.91µM*,-3.0%,-21.5%,?,4.3%,?
C=CCc1cccc(/C=N/NC(=O)c2ccccc2Br)c1O,1.0%,25.1µM*,?,·,-6.5%,?
CCCN(Cc1cccs1)C(=O)Nc1cc(C)cc(C)c1,-17.7%,·,-20.9%,·,·,-13.6%
O=C(CSc1nnnn1C1CCCCC1)N1CCN(C(=O)c2ccco2)CC1,3.55µM*,?,-53.5%,-43.6%[46 µM],1.5%,9.3%[2.34 µM]
O=C(/C=C/c1ccc2c(c1)OCO2)Nc1c(C(=O)O)[nH]c2ccccc12,12.6µM*,-8.6%,-29.2%,-4.4%,5.7%,10.3%
Cc1ccc(OCC(=O)Nc2ccc(S(=O)(=O)Nc3cc(C)on3)cc2)c(Br)c1,-8.9%,·,-3.3%,·,·,1.0%
COc1ccc(-c2[nH]c(-c3ccccc3)nc2SCC(=O)Nc2ccc3c(c2)OCO3)cc1,?,·,12.6µM*[quencher],·,·,4.8%
CC(C)C12CN3CC(C(C)C)(CN(C1)C3c1ccc(Cl)cc1)C2=O (centres undefined),-3.9%,·,-9.6%,·,·,-8.6%
Cc1cc(C=C2C(=O)c3ccccc3C2=O)c(C)n1C,11.2µM*,-0.9%,-21.6%,-5.4%,0.3%,-1.6%
Cc1ccc(Nc2c(-c3ccncc3)nc3ccc(C)cn23)cc1,?,·,-27.9%,·,·,13.6%
CC(C)(C)C1CCc2c(sc(NC(=O)c3noc4c3CCCC4)c2C#N)C1 (centres undefined),?,·,-13.7%,·,·,-7.2%
C=C1C[C@@]23C[C@@]1(O)CCC2[C@@]12C=CC(O)[C@](C)(C(=O)O1)C2C3C(=O)O (some centres undefined),0.5%,1.2%,4.9%,-6.8%,·,10.3%
CN1c2cccc3cccc(c23)N(C)C1c1cccs1,?,0.1%,?,16.3%,-1.7%,1.8%
CCOc1ccc2[nH]c3c(NCCc4ccc(OC)c(OC)c4)ncnc3c2c1,·,?,22.4µM*[quencher],·,-11.9%,?
Cc1ccc(N=Nc2c(O)ccc3n[nH]nc23)cc1,3.55µM*,-2.2%,?,?,?,7.5%
COC(=O)CCn1cnc2onc(-c3cc(F)cc(F)c3)c2c1=O,-0.9%,·,-11.9%,·,·,-3.6%
Cc1ccc2scc(N3CCN(c4ccc(F)cc4)CC3)c(=O)c2c1,8.91µM*,·,-21.8%,?,·,-6.4%
SMILES,Tau fibril ThT,JMJD2E inh,Tau fluor counter,Lamin A splicing,CBFb RUNX1 block,Tau fibril FP
O=C(Oc1ccc2c(=O)c(Oc3ccc4ccccc4c3)coc2c1)c1cncc(Br)c1,-11.9%,11.2µM*,-7.4%,-11.8%,6.7%,2.8%
O=C(N/N=C/c1ccc(O)c2ncccc12)c1cccc(Br)c1,6.31µM*,-22.2%,?,?,?,13.7%
c1csc(C2Nc3cccc4cccc(c34)N2)c1,11.2µM*,?,15.8µM*[quencher],4.1%,-5.4%,?
Cc1ccn2c(Nc3ccc4c(c3)OCCO4)c(-c3ccc(Cl)s3)nc2c1,?,·,7.08µM*[quencher],·,·,?
CCc1ccc(NC(=O)Cn2c(=O)n(CCCCC(=O)NCCc3ccc(Cl)cc3)c(=O)c3ccccc32)cc1,-6.6%,·,-17.4%,·,·,-16.9%
CCc1ccc2oc(-c3cccc(NC(=O)COc4ccccc4Cl)c3)nc2c1,-7.7%,·,-15.4%,·,·,-9.4%
COc1ccc(/C=C/C(=O)c2c(O)c(OC)c3occc3c2OC)cc1,4.47µM*,-18.0%,?,?,-25.1%,3.1%
CC1=NN(c2ccc(C)cc2C)C(=O)C1C(c1ccccc1O)C1C(=O)N(c2ccc(C)cc2C)N=C1C (centres undefined),-16.8%,-2.5%,-4.0%,-2.0%,1.0%,-6.5%
COc1ccc(OC)c(Nc2nc(-c3sc(NC(=O)c4ccccc4)nc3C)cs2)c1,?,-1.4%,?,3.2%,-5.4%,2.9%
CCOc1ccc(OCC(=O)NCCS(=O)(=O)N2CCN(c3ccc(OC)cc3)CC2)cc1,-2.1%,·,-2.6%,-6.8%[46 µM],·,10.4%
N#Cc1c(Nc2cccc(F)c2)sc(C(=O)c2ccc(Cl)cc2)c1N,28.2µM*,·,?,·,·,?
O=C(O)c1ccc2c(c1)C(=O)/C(=C\c1ccco1)C2=O,11.2µM*,-29.1%,?,-7.3%[46 µM],?,15.8µM*
Cc1ccc(C2=NOC(=O)/C2=C\C=C\c2ccccc2)cc1,12.6µM*,?,?,?,-16.0%,14.1µM*
COc1cccc(-c2nnc(SCC(=O)NC3CCCCC3)o2)c1,?,·,-14.8%,·,·,-11.7%
COc1ccc2nc(N3CCCCC3)c(C#N)cc2c1,-7.1%,?,-18.2%,0.8%,?,4.2%
CC(C)Cn1cc(NC(=O)NCc2ccc(Cl)cc2)c2ccccc2c1=O,-2.8%,·,?,-10.0%[46 µM],·,5.2%
C=CCN1C(=O)/C(=c2\sc3nc(=O)c(Cc4ccc(OC)c(OC)c4)nn3c2=O)c2ccccc21,28.2µM*,-2.8%,-29.9%,·,-19.4%,?
O=C1NC(=S)S/C1=C\c1cc2ccccc2nc1N1CCCCC1,14.1µM*,-14.9%,?,·,1.8%,7.4%
Cc1ccc(C(=O)NCCNc2ccc(Cl)cc2[N+](=O)[O-])o1,15.8µM*,-0.2%,-24.6%,12.8%,-12.3%,-13.6%
O=C(/C=C/c1ccccc1)c1ccccc1,?,-2.2%,5.7%,?,-10.3%,16.0%
CC(=O)c1ccc(C2C=CC(O)C(CO)O2)cc1 (centres undefined),-13.6%[11.5 µM],·,-8.6%[11.6 µM],·,-5.3%[13.1 µM],-4.1%[11.6 µM]
